The source of these data is publication PMC7862700, “An all-to-all approach to the identification of sequence-specific readers for epigenetic DNA modifications on cytosine”.

Holding throughout (assay): DAPPL (digital affinity profiling via proximity ligation, sequencing); 10 mM Tris-HCl pH 7.5, 50 mM NaCl, 1 mM DTT, 4% glycerol, room temperature, 30 min; GST-TFs on glutathione beads, 16-mer random dsDNA library, 0.1% formaldehyde crosslink after washing; high values mean tight binding
The target of one test is T1, FEV (Homo sapiens, UniProt Q99581 1-238).
T1 sequence: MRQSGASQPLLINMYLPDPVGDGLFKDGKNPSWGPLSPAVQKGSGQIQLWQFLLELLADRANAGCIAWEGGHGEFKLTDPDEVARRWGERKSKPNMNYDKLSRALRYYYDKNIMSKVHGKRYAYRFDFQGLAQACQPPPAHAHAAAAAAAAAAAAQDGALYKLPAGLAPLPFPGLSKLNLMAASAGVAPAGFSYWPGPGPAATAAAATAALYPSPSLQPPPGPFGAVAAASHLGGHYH
The following applies: protein: recombinant; tags: N-terminal GST; dsDNA, one strand shown. The method in brief:
(§1)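 Human transcription factors fused to GST were expressed in yeast, captured on glutathione beads, given DNA barcodes and pooled with a GST-only negative control. Pools were incubated with 200 nmole of a 16-mer random double-stranded DNA library in Tris/NaCl/DTT/glycerol buffer at room temperature for 30 min. They were then washed, crosslinked with 0.1% formaldehyde, proximity-ligated (BsaI/T4 ligase, 1 h, 37 °C), PCR-amplified and sequenced on an Illumina NextSeq500. Binding signal is each 6-mer's read frequency for a factor divided by its frequency for the GST control.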

Another test has as its target ETV5 (Homo sapiens, UniProt P41161 1-510). The following applies: protein: recombinant; tags: N-terminal GST; dsDNA, one strand shown. An outline of the steps:
as §1

Another test has as its target HSF1 (Homo sapiens, UniProt Q00613 1-529). The following applies: protein: recombinant; tags: N-terminal GST; chain copies: 3; dsDNA, one strand shown. An outline of the steps:
as §1

The next test deals with T2, SPIC (Homo sapiens, UniProt Q8N5J4 1-248).
T2 sequence: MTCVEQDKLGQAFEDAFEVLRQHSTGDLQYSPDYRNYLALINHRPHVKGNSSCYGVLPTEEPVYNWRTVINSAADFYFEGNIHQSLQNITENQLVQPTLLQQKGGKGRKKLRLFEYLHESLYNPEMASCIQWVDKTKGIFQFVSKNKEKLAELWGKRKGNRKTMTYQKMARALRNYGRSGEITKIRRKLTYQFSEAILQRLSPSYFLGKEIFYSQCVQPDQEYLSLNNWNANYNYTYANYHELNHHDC
The following applies: protein: recombinant; tags: N-terminal GST; dsDNA, one strand shown. An outline of the steps:
as §1

For a further test, the target named is ELF4 (Homo sapiens, UniProt Q99607 1-663). As to conditions: protein: recombinant; tags: N-terminal GST; dsDNA, one strand shown. An outline of the steps: as §1
The target of a further test is T3, ELK4 (Homo sapiens, UniProt P28324-2 1-405).
T3 sequence: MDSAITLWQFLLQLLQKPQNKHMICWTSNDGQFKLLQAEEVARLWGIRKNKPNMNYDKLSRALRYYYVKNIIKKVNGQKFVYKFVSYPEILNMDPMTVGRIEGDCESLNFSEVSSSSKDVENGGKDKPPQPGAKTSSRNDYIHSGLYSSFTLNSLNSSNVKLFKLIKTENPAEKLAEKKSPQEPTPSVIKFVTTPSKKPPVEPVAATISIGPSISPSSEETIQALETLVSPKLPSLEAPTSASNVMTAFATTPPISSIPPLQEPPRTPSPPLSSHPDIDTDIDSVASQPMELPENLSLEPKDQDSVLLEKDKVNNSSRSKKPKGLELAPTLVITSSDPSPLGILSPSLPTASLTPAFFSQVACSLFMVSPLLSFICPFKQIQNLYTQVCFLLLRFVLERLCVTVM
As to conditions: protein: recombinant; tags: N-terminal GST; dsDNA, one strand shown. The method in brief: as §1

In the next test the target is T4, ETV2 (Homo sapiens, UniProt O00321 1-342).
T4 sequence: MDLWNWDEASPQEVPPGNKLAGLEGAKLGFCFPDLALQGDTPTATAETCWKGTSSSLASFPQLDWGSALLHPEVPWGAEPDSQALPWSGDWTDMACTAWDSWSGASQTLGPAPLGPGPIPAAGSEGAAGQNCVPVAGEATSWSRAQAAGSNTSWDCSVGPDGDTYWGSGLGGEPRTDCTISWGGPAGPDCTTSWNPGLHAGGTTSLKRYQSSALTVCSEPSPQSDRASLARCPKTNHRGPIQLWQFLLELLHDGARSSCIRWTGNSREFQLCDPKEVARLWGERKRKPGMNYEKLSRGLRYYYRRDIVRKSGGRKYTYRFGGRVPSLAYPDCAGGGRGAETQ
As to conditions: protein: recombinant; tags: N-terminal GST; dsDNA, one strand shown. The method in brief: as §1

In a further test the target is T5, ELF3 (Homo sapiens, UniProt P78545 1-371).
T5 sequence: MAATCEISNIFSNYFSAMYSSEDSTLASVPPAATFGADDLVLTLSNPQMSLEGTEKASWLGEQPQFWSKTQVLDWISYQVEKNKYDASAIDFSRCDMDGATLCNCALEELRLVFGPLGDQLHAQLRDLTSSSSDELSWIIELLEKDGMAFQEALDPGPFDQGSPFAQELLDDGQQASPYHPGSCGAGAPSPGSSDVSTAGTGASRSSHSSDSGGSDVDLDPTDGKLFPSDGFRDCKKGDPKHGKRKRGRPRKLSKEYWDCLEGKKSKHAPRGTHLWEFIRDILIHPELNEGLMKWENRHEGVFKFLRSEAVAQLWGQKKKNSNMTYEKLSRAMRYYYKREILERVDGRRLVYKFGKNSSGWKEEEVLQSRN
As to conditions: protein: recombinant; tags: N-terminal GST; dsDNA, one strand shown. The method in brief:
as §1

Another test concerns the target CRX (Homo sapiens, UniProt O43186 1-299). As to conditions: protein: recombinant; tags: N-terminal GST; dsDNA, one strand shown. The method in brief:
as §1

A further test deals with ETV1 (Homo sapiens, UniProt P50549 1-477). As to conditions: protein: recombinant; tags: N-terminal GST; dsDNA, one strand shown. An outline of the steps: as §1
The next test deals with T6, ERF (Homo sapiens, UniProt P50548 1-548).
T6 sequence: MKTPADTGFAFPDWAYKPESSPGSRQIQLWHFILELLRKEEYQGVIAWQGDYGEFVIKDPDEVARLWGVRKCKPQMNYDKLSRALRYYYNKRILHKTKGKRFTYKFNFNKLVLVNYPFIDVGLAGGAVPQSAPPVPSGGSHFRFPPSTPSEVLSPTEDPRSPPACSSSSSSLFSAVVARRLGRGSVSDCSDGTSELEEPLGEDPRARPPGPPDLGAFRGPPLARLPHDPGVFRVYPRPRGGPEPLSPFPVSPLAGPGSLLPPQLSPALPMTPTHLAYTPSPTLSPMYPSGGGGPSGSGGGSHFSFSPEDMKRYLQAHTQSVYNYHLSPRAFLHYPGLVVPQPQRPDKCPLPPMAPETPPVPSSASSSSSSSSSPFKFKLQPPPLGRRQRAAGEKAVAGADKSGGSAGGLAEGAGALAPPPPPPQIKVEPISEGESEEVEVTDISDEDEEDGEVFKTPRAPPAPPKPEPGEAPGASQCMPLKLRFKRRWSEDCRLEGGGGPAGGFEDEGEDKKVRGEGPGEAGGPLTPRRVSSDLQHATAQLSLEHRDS
As to conditions: protein: recombinant; tags: N-terminal GST; dsDNA, one strand shown. An outline of the steps:
as §1

The target in the next test is T7, ETV3L (Homo sapiens, UniProt Q6ZN32 1-361).
T7 sequence: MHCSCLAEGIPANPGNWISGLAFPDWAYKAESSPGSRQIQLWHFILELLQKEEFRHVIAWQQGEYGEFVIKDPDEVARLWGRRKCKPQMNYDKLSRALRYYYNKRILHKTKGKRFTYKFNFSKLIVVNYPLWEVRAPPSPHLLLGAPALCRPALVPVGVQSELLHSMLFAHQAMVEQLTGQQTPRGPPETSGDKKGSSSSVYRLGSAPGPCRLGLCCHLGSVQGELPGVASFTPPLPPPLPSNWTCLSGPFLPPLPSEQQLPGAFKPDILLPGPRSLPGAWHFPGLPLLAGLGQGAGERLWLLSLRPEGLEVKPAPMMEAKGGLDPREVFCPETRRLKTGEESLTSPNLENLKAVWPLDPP
The following applies: protein: recombinant; tags: N-terminal GST; dsDNA, one strand shown. An outline of the steps: as §1

The next test concerns the target T8, ETS2 (Homo sapiens, UniProt P15036 1-469).
T8 sequence: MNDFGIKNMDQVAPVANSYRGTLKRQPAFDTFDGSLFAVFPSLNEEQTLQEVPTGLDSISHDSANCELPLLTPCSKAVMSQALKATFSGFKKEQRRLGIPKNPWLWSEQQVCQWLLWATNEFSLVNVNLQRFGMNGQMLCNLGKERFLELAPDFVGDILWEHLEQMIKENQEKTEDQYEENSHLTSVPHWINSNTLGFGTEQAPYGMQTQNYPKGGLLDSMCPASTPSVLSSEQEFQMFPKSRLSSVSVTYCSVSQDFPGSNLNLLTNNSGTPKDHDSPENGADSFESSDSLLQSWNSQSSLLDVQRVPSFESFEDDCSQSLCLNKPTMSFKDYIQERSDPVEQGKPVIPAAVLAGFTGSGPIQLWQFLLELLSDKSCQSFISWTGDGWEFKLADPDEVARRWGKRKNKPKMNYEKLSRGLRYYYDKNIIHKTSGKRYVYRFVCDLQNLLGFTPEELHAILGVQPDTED
As to conditions: protein: recombinant; tags: N-terminal GST; dsDNA, one strand shown. An outline of the steps: as §1

A further test has as its target T9, SPDEF (Homo sapiens, UniProt O95238 1-335).
T9 sequence: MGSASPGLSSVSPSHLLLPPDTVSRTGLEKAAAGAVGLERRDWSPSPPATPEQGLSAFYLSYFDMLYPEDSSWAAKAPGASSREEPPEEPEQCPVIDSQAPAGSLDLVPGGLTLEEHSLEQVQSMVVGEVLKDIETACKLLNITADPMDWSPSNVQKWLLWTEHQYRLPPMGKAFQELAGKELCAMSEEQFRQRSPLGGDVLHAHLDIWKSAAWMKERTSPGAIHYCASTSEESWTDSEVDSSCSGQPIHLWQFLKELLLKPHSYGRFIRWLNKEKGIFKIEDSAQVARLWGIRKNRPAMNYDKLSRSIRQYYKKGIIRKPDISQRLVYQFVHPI
The following applies: protein: recombinant; tags: N-terminal GST; dsDNA, one strand shown. The method in brief: as §1

The next test deals with T10, ETV7 (Homo sapiens, UniProt Q9Y603 1-341).
T10 sequence: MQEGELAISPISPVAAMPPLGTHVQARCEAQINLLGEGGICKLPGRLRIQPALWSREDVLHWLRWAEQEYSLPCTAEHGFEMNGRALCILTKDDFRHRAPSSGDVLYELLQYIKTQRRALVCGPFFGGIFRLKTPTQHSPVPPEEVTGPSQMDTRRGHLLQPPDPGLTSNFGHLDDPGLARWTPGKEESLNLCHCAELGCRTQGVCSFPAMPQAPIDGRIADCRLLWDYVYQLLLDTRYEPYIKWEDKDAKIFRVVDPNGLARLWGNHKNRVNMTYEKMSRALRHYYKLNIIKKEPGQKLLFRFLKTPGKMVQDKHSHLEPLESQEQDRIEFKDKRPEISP
As to conditions: protein: recombinant; tags: N-terminal GST; dsDNA, one strand shown. The method in brief:
as §1

The target of another test is T11, ELF5 (Homo sapiens, UniProt Q9UKW6-2 1-255).
T11 sequence: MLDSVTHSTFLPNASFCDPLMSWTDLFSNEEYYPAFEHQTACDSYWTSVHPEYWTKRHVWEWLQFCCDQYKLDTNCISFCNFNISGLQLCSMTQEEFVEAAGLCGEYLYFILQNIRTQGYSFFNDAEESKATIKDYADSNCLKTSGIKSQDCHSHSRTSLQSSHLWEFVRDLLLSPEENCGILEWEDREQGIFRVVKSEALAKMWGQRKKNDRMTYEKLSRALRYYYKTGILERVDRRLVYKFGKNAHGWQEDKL
The following applies: protein: recombinant; tags: N-terminal GST; dsDNA, one strand shown. The method in brief: as §1

The target in a further test is T12, ETV3 (Homo sapiens, UniProt P41162-2 1-143).
T12 sequence: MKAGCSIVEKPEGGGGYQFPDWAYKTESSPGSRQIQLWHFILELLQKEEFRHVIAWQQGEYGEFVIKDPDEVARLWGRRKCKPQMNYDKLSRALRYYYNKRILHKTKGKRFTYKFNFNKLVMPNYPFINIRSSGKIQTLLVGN
As to conditions: protein: recombinant; tags: N-terminal GST; dsDNA, one strand shown. The method in brief: as §1

In another test the target is ETV6 (Homo sapiens, UniProt P41212 1-452). The following applies: protein: recombinant; tags: N-terminal GST; dsDNA, one strand shown. An outline of the steps:
as §1

ETV6, sequence (P41212 whole entry): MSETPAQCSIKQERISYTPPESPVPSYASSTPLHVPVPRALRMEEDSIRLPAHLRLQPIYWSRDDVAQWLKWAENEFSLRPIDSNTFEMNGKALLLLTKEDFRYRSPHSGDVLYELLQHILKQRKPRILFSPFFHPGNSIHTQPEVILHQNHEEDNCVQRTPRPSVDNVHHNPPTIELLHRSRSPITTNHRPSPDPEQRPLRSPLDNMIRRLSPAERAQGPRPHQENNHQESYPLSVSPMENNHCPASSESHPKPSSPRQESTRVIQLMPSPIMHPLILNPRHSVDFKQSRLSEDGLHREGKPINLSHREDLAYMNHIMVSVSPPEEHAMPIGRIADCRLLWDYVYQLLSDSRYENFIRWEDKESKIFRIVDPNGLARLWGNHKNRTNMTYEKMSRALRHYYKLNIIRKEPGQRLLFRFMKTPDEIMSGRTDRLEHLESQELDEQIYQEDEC
HSF1, sequence (Q00613 whole entry): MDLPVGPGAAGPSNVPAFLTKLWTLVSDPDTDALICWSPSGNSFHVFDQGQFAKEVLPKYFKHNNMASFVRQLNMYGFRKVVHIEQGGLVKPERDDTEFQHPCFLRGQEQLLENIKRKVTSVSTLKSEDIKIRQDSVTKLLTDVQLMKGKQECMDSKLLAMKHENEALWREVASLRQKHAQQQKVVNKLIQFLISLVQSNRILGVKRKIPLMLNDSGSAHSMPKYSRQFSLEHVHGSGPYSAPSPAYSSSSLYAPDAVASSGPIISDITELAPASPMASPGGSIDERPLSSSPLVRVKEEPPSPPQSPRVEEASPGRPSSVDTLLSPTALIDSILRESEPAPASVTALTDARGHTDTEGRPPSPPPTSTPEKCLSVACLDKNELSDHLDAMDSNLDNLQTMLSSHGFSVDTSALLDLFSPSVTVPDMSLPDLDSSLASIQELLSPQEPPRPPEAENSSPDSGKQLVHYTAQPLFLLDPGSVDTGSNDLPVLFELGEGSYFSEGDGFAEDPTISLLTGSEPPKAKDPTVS
CRX, sequence (O43186 whole entry): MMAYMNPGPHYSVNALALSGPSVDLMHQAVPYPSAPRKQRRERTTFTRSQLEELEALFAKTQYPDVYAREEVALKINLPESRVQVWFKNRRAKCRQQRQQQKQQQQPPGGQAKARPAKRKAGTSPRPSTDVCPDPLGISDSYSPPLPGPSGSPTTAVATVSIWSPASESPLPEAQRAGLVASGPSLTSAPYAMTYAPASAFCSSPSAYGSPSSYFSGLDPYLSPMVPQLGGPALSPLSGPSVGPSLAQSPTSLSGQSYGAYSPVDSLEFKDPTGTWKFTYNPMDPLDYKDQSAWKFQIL
ETV1, sequence (P50549 whole entry): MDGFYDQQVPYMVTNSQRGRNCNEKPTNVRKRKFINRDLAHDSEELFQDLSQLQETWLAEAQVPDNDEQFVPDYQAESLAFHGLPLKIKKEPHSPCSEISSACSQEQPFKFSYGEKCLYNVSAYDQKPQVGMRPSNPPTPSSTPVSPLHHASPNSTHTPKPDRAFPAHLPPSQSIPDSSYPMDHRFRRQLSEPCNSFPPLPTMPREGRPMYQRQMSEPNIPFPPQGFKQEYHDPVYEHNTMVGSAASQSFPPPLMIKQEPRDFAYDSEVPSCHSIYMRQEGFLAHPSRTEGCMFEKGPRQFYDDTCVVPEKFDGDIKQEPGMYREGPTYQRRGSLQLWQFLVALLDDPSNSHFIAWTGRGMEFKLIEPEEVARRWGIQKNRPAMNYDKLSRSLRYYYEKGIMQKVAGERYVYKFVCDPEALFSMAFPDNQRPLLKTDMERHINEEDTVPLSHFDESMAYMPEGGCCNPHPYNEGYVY
ETV5, sequence (P41161 whole entry): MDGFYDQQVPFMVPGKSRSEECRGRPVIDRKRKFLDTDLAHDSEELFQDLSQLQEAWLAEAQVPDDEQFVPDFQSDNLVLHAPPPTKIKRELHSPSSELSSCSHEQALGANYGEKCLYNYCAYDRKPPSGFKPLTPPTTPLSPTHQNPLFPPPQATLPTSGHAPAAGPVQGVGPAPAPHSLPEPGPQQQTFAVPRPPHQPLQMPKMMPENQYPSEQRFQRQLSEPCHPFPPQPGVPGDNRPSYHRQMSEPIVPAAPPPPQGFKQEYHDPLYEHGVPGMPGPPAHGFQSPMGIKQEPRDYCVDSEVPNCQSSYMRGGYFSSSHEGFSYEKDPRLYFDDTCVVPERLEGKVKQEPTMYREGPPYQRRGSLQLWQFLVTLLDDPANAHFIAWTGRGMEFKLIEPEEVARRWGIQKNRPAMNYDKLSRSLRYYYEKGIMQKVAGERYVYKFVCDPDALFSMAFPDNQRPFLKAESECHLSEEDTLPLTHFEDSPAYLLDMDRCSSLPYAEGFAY
ELF4, sequence (Q99607 whole entry): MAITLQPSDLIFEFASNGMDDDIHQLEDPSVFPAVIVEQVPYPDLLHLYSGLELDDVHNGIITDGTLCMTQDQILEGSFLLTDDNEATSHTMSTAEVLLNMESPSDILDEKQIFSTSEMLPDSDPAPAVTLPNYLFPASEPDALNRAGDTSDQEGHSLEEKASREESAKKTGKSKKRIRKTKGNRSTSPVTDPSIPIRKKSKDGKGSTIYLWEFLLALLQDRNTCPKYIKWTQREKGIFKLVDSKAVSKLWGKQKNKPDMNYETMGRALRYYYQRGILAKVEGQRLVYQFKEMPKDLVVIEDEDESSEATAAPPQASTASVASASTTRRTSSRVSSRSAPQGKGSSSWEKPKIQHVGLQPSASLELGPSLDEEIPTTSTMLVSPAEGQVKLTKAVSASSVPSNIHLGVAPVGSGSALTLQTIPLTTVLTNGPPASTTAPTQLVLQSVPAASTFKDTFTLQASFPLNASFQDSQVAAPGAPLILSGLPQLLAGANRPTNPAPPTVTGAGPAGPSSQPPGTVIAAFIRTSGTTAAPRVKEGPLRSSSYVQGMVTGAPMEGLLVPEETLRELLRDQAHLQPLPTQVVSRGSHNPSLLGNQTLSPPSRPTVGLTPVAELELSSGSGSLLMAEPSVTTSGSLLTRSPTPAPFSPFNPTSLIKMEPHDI

As to TGTAAT, the binding signal was 1.12 fold enrichment (6-mer frequency, TF over GST control) with FEV; 1.17 fold enrichment (6-mer frequency, TF over GST control) in the test with ETV5; 1.39 fold enrichment (6-mer frequency, TF over GST control) with HSF1; 1.27 fold enrichment (6-mer frequency, TF over GST control) in the test with SPIC; 1.23 fold enrichment (6-mer frequency, TF over GST control) in the test with ELF4; 1.21 fold enrichment (6-mer frequency, TF over GST control) with ELK4. Also, the binding signal with ETV2 was 1.26 fold enrichment (6-mer frequency, TF over GST control); in the test with ELF3 it was 1.26 fold enrichment (6-mer frequency, TF over GST control); with CRX, 1.79 fold enrichment (6-mer frequency, TF over GST control); in the test with ETV1 it was 1.17 fold enrichment (6-mer frequency, TF over GST control); with ERF, 1.14 fold enrichment (6-mer frequency, TF over GST control); with ETV3L, 1.18 fold enrichment (6-mer frequency, TF over GST control). Besides, the binding signal was 1.23 fold enrichment (6-mer frequency, TF over GST control) with ETS2; 1.25 fold enrichment (6-mer frequency, TF over GST control) with SPDEF; 1.26 fold enrichment (6-mer frequency, TF over GST control) in the test with ETV7; 1.22 fold enrichment (6-mer frequency, TF over GST control) with ELF5; 1.05 fold enrichment (6-mer frequency, TF over GST control) in the test with ETV3; 1.22 fold enrichment (6-mer frequency, TF over GST control) with ETV6.
